# Autofluor counter = flagged as autofluorescent in microsphere protease counterscreen; compound autofluorescence counterscreen, microsphere flow cytometry; stronger effect = higher value; fluorescence intensity (no concentration beside the values); 360,000 tested, 3.1% active; AID 624483; in the data active = fluorescence intensity above about 16000; inconclusive = no clear call, values can overlap the other calls
# MazEF act = activators of E. coli MazEF toxin-antitoxin RNase, primary screen, biochemical, fluorescence, uHTS | Endoribonuclease toxin MazF (Escherichia coli (strain K12)), P0AE70 | activation, % at 20 µM | 350,000 tested, 0.32% active | FAM/BHQ RNA-DNA oligo cleavage fluorescence, 5 h; in the data active = activation above about 50%
# Target sequence (P0AE70 whole entry, looked up): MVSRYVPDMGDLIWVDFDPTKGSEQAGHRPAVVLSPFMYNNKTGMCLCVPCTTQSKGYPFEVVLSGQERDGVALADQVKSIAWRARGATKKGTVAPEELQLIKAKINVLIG
# BoNT-F LC inh = BoNT/F light chain protease inhibitors, primary screen, biochemical, flow cytometry, MLPCN library; Botulinum neurotoxin type F light chain protease (Clostridium botulinum); Multiplex microsphere protease cleavage assay; inhibition, % at 10 µM; 360,000 tested, 0.22% active; AID 588497, 2011; in the data active = inhibition above about 35%, passing the limit was not always enough; inconclusive = no clear call, values can overlap the other calls; also: plate controls were buffer without enzyme for full effect and enzyme alone for no effect
# Anthrax LF inh2 = Bacillus anthracis LF protease inhibitors, primary screen, biochemical, multiplex microsphere, MLPCN library; Lethal factor (Bacillus anthracis), P15917; multiplex microsphere protease cleavage assay; inhibition, % at 10 µM; 360,000 tested, 0.12% active; in the data active = inhibition above about 30%; inconclusive = no clear call, values can overlap the other calls; also: plate controls were buffer without enzyme for full effect and enzyme alone for no effect
# PfHsp40 rescue = rescue of yeast from PfHsp40 toxicity, primary screen, S. cerevisiae, ATP luminescence; S. cerevisiae expressing PfHsp40, growth rescue; 340,000 tested, 0.68% active; growth rescue, % at 12.5 µM; in the data active = growth rescue above about 28%, passing the limit was not always enough; inconclusive = no clear call, values can overlap the other calls;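 also: yeast W303a lacking pdr1 and pdr3 grown in galactose medium; growth measured after three days at 30 °C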
# BoNT A protease = BoNT/A light chain protease inhibitors, primary screen, biochemical, flow cytometry, MLPCN library. Botulinum neurotoxin type A light chain protease (Clostridium botulinum A str. ATCC 3502). multiplex microsphere protease substrate cleavage. inhibition, % at 10 µM. 360,000 tested, 0.17% active. AID 588499, 2011; in the data active = inhibition above about 30%; inconclusive = no clear call, values can overlap the other calls; also: plate controls were buffer without enzyme for full effect and enzyme alone for no effect
# BoNTA LC inh 1 = BoNT/A light chain protease inhibitors, confirmation, biochemical, flow cytometry, cherry pick 1; shares compounds with BoNT-F LC inh; multiplex microsphere protease assay; inhibition, % at 10 µM; 720 tested, 3% active; in the data active = inhibition above about 32%
# BoNT-F LC CP1 = BoNT/F light chain protease inhibitors, confirmation, biochemical, flow cytometry, cherry pick 1; shares compounds with BoNT-F LC inh; multiplex microsphere protease cleavage assay; inhibition, % at 10 µM; 720 tested, under 10 active
# Anthrax LF CP1 = Bacillus anthracis LF protease inhibitors, confirmation, biochemical, multiplex microsphere, cherry pick 1; shares compounds with BoNT-F LC inh; multiplex microsphere protease cleavage assay; inhibition, % at 10 µM; 720 tested, under 10 active; AID 602142, 2011
# The depositor's hits bear a star; ? = inconclusive; / = no result given. A selection: hits, their analogues and other compounds. The true share with any hit is near 4.3%. Unless noted, no rule for the calls is given here.
SMILES,Autofluor counter,MazEF act,BoNT-F LC inh,Anthrax LF inh2,PfHsp40 rescue,BoNT A protease,BoNTA LC inh 1,BoNT-F LC CP1,Anthrax LF CP1
CSc1nc(=O)n2cccc(C)c2n1,21767*,0.7,-5.4,-1.4,-0.9,-4.7,/,/,/
C=CCOc1ccc2ccccc2c1CNn1cn[nH]c1=S,3237,1.5,?,23.1,-0.1,1.1,/,/,/
CCCN1C(=O)C(=O)c2cc(Cl)ccc21,3888,-0.6,2.0,-8.1,-1.1,-0.6,/,/,/
O=Cc1cccc(OC(=O)Nc2ccccc2)c1,5595,1.2,15.8,-1.9,/,0.6,/,/,/
O=C(Nc1ccc(Nc2ccncc2)cc1)c1ccc([N+](=O)[O-])cc1,3510,-12.3,-7.7,35.8*,0.7,0.7,-1.3,-9.8,-2.1
COc1ccc(Cn2c(=N)c(C(=O)NC3CCCCC3)cc3c(=O)n4ccccc4nc32)cc1,5088,-37.0,7.0,9.9,2.1,8.3,/,/,/
NC(=O)c1ccccc1N/C=C1\CCCCC1=O,2380,-14.4,-1.9,1.4,0.3,0.9,/,/,/
COc1ccccc1Cc1noc(COc2cccc(C)c2C)n1,16962*,-11.6,-10.1,-1.2,0.5,-1.8,/,/,/
Cc1ccc(CSC2=Nc3ccccc3C3=NC(=O)CN23)cc1,4461,-5.7,35.5*,-8.2,-0.1,4.5,-0.2,-2.5,1.9
CC(CN1CC(=O)NC(=O)C1)N1CC(=O)NC(=O)C1 (stereo unspecified),3409,3.9,-2.0,-8.4,/,0.0,/,/,/
Cc1cc2cc(CNC(=O)c3cccs3)ccc2n1C,1271,11.7,-71.5,-2.7,-0.5,79.0*,15.2,-33.5,1.6
CCOC(=O)CCCCC(=O)c1[nH]c(=O)[nH]c1CN1CCOCC1,5310,-6.7,58.8*,4.1,0.3,9.5,-1.0,-3.2,-0.6
O=C(Nc1ccccc1O)c1cccc(S(=O)(=O)Nc2ccccc2O)c1,6544,5.5,-8.8,3.8,-0.4,-0.1,-2.2,-20.8,-2.3
CCc1cc2cc3c(cc2nc1SCC(=O)Nc1nnc(C)s1)OCCO3,6296,-14.9,-5.1,-2.9,-0.5,-0.4,/,/,/
Cc1ccc(C(=O)O/N=C2\CCSc3ccc(C)cc32)cc1,19396*,-1.4,0.5,-5.2,0.6,?,/,/,/
CCC(C)[C@H](NC(=O)NCC1CCCO1)C(=O)OC (stereo partly specified),24826*,10.9,-4.9,-1.0,-0.9,-4.7,/,/,/
COc1ccccc1CCN=C(N)NS(=O)(=O)c1ccc(C)c(C)c1,5502,-4.1,3.9,-3.1,-1.0,2.7,/,/,/
O=C(Nc1ccc(Br)c(C(F)(F)F)c1)c1ccc(C(F)(F)F)cc1,5834,4.9,1.7,9.3,/,0.0,/,/,/
O=C(COc1ccccc1)NCc1n[nH]c(=S)n1-c1ccccc1,4390,1.5,46.6*,0.7,2.5,7.4,0.7,-0.4,-0.2
CS(=O)(=O)N1N=C(c2ccccc2)CC1c1ccc2c(c1)OCO2 (stereo unspecified),19512*,235.9*,-19.5,9.9,-0.8,70.4*,49.5*,/,-26.0

# Screening data deposited in PubChem BioAssay by several laboratories.
